Test results taken from PubChem BioAssay AID651919 (Sanford-Burnham Center for Chemical Genomics, 2012).
“And” between values parts separate entries of the source, which are not always exact repeats. Equal values may be shown once.

These molecules were tested against C-X-C chemokine receptor type 5 (Homo sapiens) (UniProt P32302) (assay: CXCR6 and CXCR5 receptor antagonist panel, profiling panel, selectivity assay for CXCR6 antagonist project, cell-based, CHO-K1 PathHunter beta-arrestin, luminescence, set 4 (AID 651919)). Conditions: run 1, at 79 µM (top of the series).

Row | SMILES | inhibition
1 | COc1ccccc1NC(=O)CN1C2CCCC1CC(NC(=O)c1cc(OC)c(OC)c(OC)c1)C2 (stereo not given) | 10.1%
2 | COc1cccc(C(=O)NC2CC3CCCC(C2)N3CC(=O)Nc2ccccc2)c1 (stereo not given) | 10.5%
3 | O=C(CN1C2CCCC1CC(NC(=O)c1ccc3c(c1)OCO3)C2)Nc1ccccc1 (stereo not given) | 27.8%
4 | COc1ccc(NC(=O)CN2C3CCCC2CC(NC(=O)c2cc(OC)c(OC)c(OC)c2)C3)cc1 (stereo not given) | -6.42%
5 | COc1cc(OC)cc(C(=O)NC2CC3CCCC(C2)N3CC(=O)Nc2ccc(C)cc2)c1 (stereo not given) | 8.41%
6 | COc1ccc(C(=O)NC2CC3CCCC(C2)N3CC(=O)Nc2ccccc2)cc1 (stereo not given) | 3.68%
7 | COc1ccc(NC(=O)CN2C3CCCC2CC(NC(=O)c2cc(OC)cc(OC)c2)C3)cc1 (stereo not given) | 22.9%
8 | COc1ccc(NC(=O)CN2C3CCCC2CC(NC(=O)c2ccc(OC)cc2)C3)cc1 (stereo not given) | -6.48%
9 | COc1ccc(C(=O)NC2CC3CCCC(C2)N3CC(=O)Nc2ccc(C)cc2)cc1 (stereo not given) | 22.2%
10 | COc1ccc(C(=O)NC2CC3CCCC(C2)N3CC(=O)Nc2ccc(F)cc2)cc1 (stereo not given) | -9.29%
11 | COc1cccc(C(=O)NC2CC3CCCC(C2)N3CC(=O)Nc2ccc(Cl)cc2)c1 (stereo not given) | -2.39%
12 | COc1ccc(C(=O)NC2CC3CCCC(C2)N3CC(=O)Nc2ccc(F)cc2)cc1OC (stereo not given) | 1.06%
13 | COc1cccc(C(=O)NC2CC3CCCC(C2)N3CC(=O)Nc2ccc(C)cc2)c1 (stereo not given) | 44.1%
14 | O=C(CN1C2CCCC1CC(NC(=O)c1ccc3c(c1)OCO3)C2)Nc1ccc(Cl)cc1 (stereo not given) | 44.8%
15 | COc1cc(C(=O)NC2CC3CCCC(C2)N3CC(=O)Nc2ccccc2Cl)cc(OC)c1OC (stereo not given) | 29.2% and 16%
